Reference: the OligoGym collection

target: ABHD8; test: pooled miR-30 sensor sort-seq; sequence = guide strand; details: shRNA

Sequence	sensor-assay potency score (higher = more potent)
TACAAAGGTGTAGCCATCGCTG	-0.814
TTGAAGATTGAGCAGAAGCTGG	-0.887
TAGCGCTTGAAGATTGCTCGCA	0.247
TCACCTTGTGCACTAGGTCTGG	-0.472
TTAACAGCTGCTTCTCCTTGGC	-0.231
TTCGCTTCTTGGCATAGCGCTT	-0.977
TTGACCTCTACAAAGGTGTAGC	-0.315
AAACTTATCGTGCATGCCGTGG	-1.36
TTTGCAGCTAGTGATGCGCTTC	-0.147
TTGCGGTACACGGTGATCCGGC	-0.925

target: ACACB; test: as above; details: shRNA

Sequence	sensor-assay potency score (higher = more potent)
TTTGCTTCTGATTTACTCTTGG	0.795
TTACTCTTGGTGATCGGCTTGG	0.104
TTGGATGTGTAGACCTCTCTTC	0.36
TGTATCTGGACTCTCCTCCTTC	-0.0476
TAATTTCTTGAGGTTCTCGGGG	-0.145
TTCAGTAGTGAATCCGCTGGGA	0.353
TACATTTCTATGCACAGCGGGT	-1.13
TTGTCATAAACATCTTCTGGGA	-0.671
TATCACACACTTGTCGTAGTGG	0.451
TACTTGTCTGAAAAGGATCGGG	0.16
TTGATCTTGACCTCAGCCTGTA	0.316
TTGTAAGCTGGATCGATCCTTC	-0.276
TTTATCAGATCTTTCTTTCGGA	0.775
TTTATCACACACTTGTCGTAGT	0.458
TTGGACTGTACGAATGTCCGTA	0.552
TTCTTGTCTTCTTTGGAGGGGG	-0.0633
TTCTCAAACACACACGTCTTAT	-1.28
TAAGAAAGCAACTCCATTCTTG	0.182
TAGAGGTATTCCACTGTCCCTG	-0.211
TTCATGTAGGTGGTGTAGCTGT	-0.772
TTTGTCTGCATACATTTCTATG	-1.38
TTCGGTAACTGTCAACCTCTTC	-0.589
TTATCAGATCTTTCTTTCGGAA	-0.751

target: ACAD10; test: as above; details: shRNA

Sequence	sensor-assay potency score (higher = more potent)
TATGACATAGAAGCTGTCCTCC	1.02
TTCGGTGCCATACCTCACCAGC	-0.906
AAGCACAGCTTGTAGATCCTAG	0.0767
TTGAGGTCTTCGATCAGTGGGG	-0.0648
TACAGCTCTCTGACAGGTGGAG	-0.377
TTCACAGAGATCAAGAACGTTA	0.0116
TTTCTCCTTGAGGTCTTCGATC	-1.58
